Experimental data published in PubChem BioAssay (NCI).
This is part of a sample that, as a whole, favours compounds with a hit. Of some 83,000 tested, about 20% had one in any assay.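 Single-dose data. Exposure time 48 hours. Values below 10 considered active.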 A number with no mark means an inactive call. Activity calls are given as the source filed them.

Legend:
Assay in all cases: NCI-60 one-dose screen, 48 h (100 = growth as untreated, 0 = no growth, -100 = all killed)
Conditions in all cases: 10 µM unless noted
SK-MEL-2 melanoma = test system: SK-MEL-2 melanoma
EKVX NSCLC = test system: EKVX NSCLC
SN12C renal = test system: SN12C renal
UO-31 renal = test system: UO-31 renal
TK-10 renal = test system: TK-10 renal
ACHN renal = test system: ACHN renal
CAKI-1 renal = test system: CAKI-1 renal
A498 renal = test system: A498 renal
CCRF-CEM leukemia = test system: CCRF-CEM leukemia
SR leukemia = test system: SR leukemia
RPMI-8226 leukemia = test system: RPMI-8226 leukemia
OVCAR-8 ovarian = test system: OVCAR-8 ovarian
OVCAR-5 ovarian = test system: OVCAR-5 ovarian
OVCAR-4 ovarian = test system: OVCAR-4 ovarian
SK-OV-3 ovarian = test system: SK-OV-3 ovarian
IGROV1 ovarian = test system: IGROV1 ovarian
OVCAR-3 ovarian = test system: OVCAR-3 ovarian
HS 578T breast = test system: HS 578T breast
NCI/ADR-RES ovarian = test system: NCI/ADR-RES ovarian
MOLT-4 leukemia = test system: MOLT-4 leukemia

| Structure (SMILES) | growth (SK-MEL-2 melanoma) | growth (EKVX NSCLC) | growth (SN12C renal) | growth (UO-31 renal) | growth (TK-10 renal) | growth (ACHN renal) | growth (CAKI-1 renal) | growth (A498 renal) | growth (CCRF-CEM leukemia) | growth (SR leukemia) | growth (RPMI-8226 leukemia) | growth (OVCAR-8 ovarian) | growth (OVCAR-5 ovarian) | growth (OVCAR-4 ovarian) | growth (SK-OV-3 ovarian) | growth (IGROV1 ovarian) | growth (OVCAR-3 ovarian) | growth (HS 578T breast) | growth (NCI/ADR-RES ovarian) | growth (MOLT-4 leukemia) |
| --- | --- | --- | --- | --- | --- | --- | --- | --- | --- | --- | --- | --- | --- | --- | --- | --- | --- | --- | --- | --- |
| O=C1C=C(OCC=C(Cl)Cl)C(=O)c2ccccc21 | 69.8% | 93.3% | 84.5% | 59% | 122% | 64% | 93.4% | 97.7% | 28.7% | 51.6% | 45.6% | 71.5% | 116% | 15.9% | 102% | 75.6% | 32.2% | 55.5% | 33.8% | – |
| Cn1c(NCCc2ccc(O)c(O)c2)nc2c1c(=O)n(Cc1ccc(Cl)c(Cl)c1)c(=O)n2C | 91.2% | 81.2% | 71.5% | 34% | 65.9% | 41.8% | 62.8% | 98.4% | 17.8% | 56% | 19.1% | 74.4% | 83.1% | 52.8% | 81% | 32% | 64.9% | 75.6% | 77.3% | – |
| CCc1c(Nc2ccccc2C)nc(N)[nH]c1=O | 109% | 94.5% | 100% | 90.7% | 105% | 106% | 90.9% | – | 100% | 85.9% | 104% | 119% | 92.3% | 107% | 109% | 93.4% | 110% | 115% | 109% | 99.4% |
| COc1cc2nc(N3CCCC3)nc(NCCc3ccccc3)c2cc1OC | 103% | 59.5% | 75.9% | 69.2% | 98.3% | 85.7% | 80.5% | 83.1% | 0.115% (active) | – | -21.8% (active) | 65.6% | 39.5% | -2.44% (active) | 84.7% | 70.3% | 82.5% | 98.4% | 61.8% | – |
| COc1cc2nc(N3CCCC3)nc(Nc3ccccc3)c2cc1OC | -52.5% (active) | 28.3% | -53.5% (active) | -53.5% (active) | 16.5% | -11.2% (active) | -19% (active) | 40.6% | -11.4% (active) | – | – | -30.1% (active) | -40.5% (active) | 25.1% | 48.5% | 23.3% | -70.4% (active) | -24.2% (active) | 18.4% | -24.7% (active) |
| Cc1cc(C)c2nc3nc(C)cc(C)c3c(N)c2c1 | 30.4% | 28.1% | 24.9% | -1.17% (active) | 41.4% | 5.3% (active) | 10.4% | 47% | 42.3% | – | – | 45.3% | 28.7% | 33.6% | 25.4% | – | 26.5% | 24.3% | 30.9% | – |
| Nc1n[nH]c2ccc([C@@H]3Nc4cc5c(cc4[C@H]4C6CCC(C6)[C@@H]34)C(=O)NC5)cc12 (stereo partly drawn) | 48.8% | 48.9% | 38.4% | 54.9% | 89.3% | 34.4% | 40.5% | – | 10.5% | 8.36% (active) | 34.6% | 21.5% | 33.1% | 30.7% | 42.1% | 12.6% | -3.29% (active) | 24.5% | 69% | 14.7% |
| CCN1CCC2(CC1)NC(=O)c1c(c3ccc(Cl)c(Cl)c3n1C)C2C#N (stereo not drawn) | 21.4% | 68.8% | 49.4% | 43% | 54.5% | 45.6% | 37.3% | – | 39.5% | 26.5% | 16.6% | 76.9% | 74.3% | 63.8% | 87.6% | 55.8% | 56.2% | 53.8% | 63.4% | 24.4% |
| CCCCn1c(-c2ccc(C(=O)O/N=C(\N)c3ccc4c(c3)OCO4)cc2)nc(-c2ccccc2)c1-c1ccccc1 | 84.9% | 51.8% | 39.3% | -62.3% (active) | 37.1% | -85.8% (active) | 11.5% | – | -30% (active) | -29.2% (active) | 29.6% | 44.5% | 54.1% | 40.1% | 89.5% | -68.5% (active) | 38.5% | 41.1% | 18.6% | 7.23% (active) |
| COc1ccc(S(=O)(=O)N2CC3(COC3)C2)cc1NC(=O)c1[nH]c(C)c2c1CCCCC2=O | 62.7% | 58.2% | 54.9% | 40.4% | 17.5% | 60.4% | 20% | – | 72.5% | 51.3% | 25.8% | 54.2% | 61.1% | 56.6% | 39.8% | 44% | 54.4% | 26.7% | 91.1% | 76.4% |
| CC1=C[C@H]2c3c(c(O)c(O)c4oc5cc(O)ccc5c(=O)c34)[C@H](c3cc(O)c(O)c4oc5cc(O)ccc5c(=O)c34)[C@H]2C(C)(C)C1 | 44.8% | 51.1% | 28.7% | 46.5% | 56% | 37.9% | 40.3% | – | 27.1% | 24.6% | 29.5% | 25.4% | 59.1% | 56% | 59.7% | 21.4% | 46.4% | 22.4% | 101% | 25.3% |
| Cc1cc(NS(=O)(=O)c2ccc(-c3cnc(C4CC4)o3)cc2)ccc1Cl | 45.3% | 28.5% | 48.4% | 46.5% | 54.3% | 40.4% | 34.7% | -17.8% (active) | 14.4% | – | 24.8% | 12.9% | 22% | 44.7% | 32.4% | 27.7% | -20.9% (active) | 11.9% | 0.314% (active) | – |
| C(=C\c1nccc2c1[nH]c1ccccc12)/c1ccccc1 | 37.4% | 38.3% | 46.2% | 13.2% | 34% | 35.6% | -8.56% (active) | 40.4% | – | 82.7% | – | 26.1% | 62.9% | 14.9% | 24.7% | -15.9% (active) | -13.3% (active) | 29.2% | 15.5% | 49.1% |
| O=S(=O)(Nc1ccc(Cl)c(F)c1)c1ccc(-c2cnc(C3CC3)o2)cc1 | 31.9% | 34.4% | 47.6% | 48.6% | 45.5% | 47.5% | 32.1% | -16.1% (active) | 19.9% | – | – | 24.5% | – | 49.1% | 36.3% | 27.4% | -6.7% (active) | – | -20.8% (active) | 28.6% |
| c1ccc(-c2c(-c3ccccc3)[n+](Cc3ccc4ccccc4c3)c(-c3ccc(-c4nc5ccccc5s4)cc3)n2Cc2ccc3ccccc3c2)cc1 | -88.7% (active) | -93.4% (active) | -86.7% (active) | -94.1% (active) | -80.9% (active) | -96.8% (active) | -89.5% (active) | -97.4% (active) | -14.8% (active) | – | – | -85.4% (active) | -93% (active) | -62.9% (active) | -97.4% (active) | -84.8% (active) | -89.4% (active) | -45.3% (active) | -52.1% (active) | -51.9% (active) |
| Cc1cc(C)nc(SC2=C(Nc3cccc(Cl)c3)C(=O)N(Cc3ccccc3)C2=O)n1 | 75.9% [30 µM] | 56% [30 µM] | 71.9% [30 µM] | 34% [30 µM] | 97.2% [30 µM] | 68.2% [30 µM] | 66% [30 µM] | – | 26.2% [30 µM] | 28.8% [30 µM] | 23.3% [30 µM] | 52.5% [30 µM] | 107% [30 µM] | 61.9% [30 µM] | 113% [30 µM] | 43.3% [30 µM] | 68.6% [30 µM] | 97.8% [30 µM] | 55.5% [30 µM] | 7.17% [30 µM] (active) |
